Source: PubChem BioAssay (NCI)
About 83,000 compounds went through this panel and 20% of them were active in at least one assay; those are over-represented in the sample as a whole.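 Negative percent growth values reflect cell death: -40 means 40% of the cells present at the start died, and -100 means all died.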 A number with no mark means an inactive call. The source made the active and inactive calls. The calls were made as follows: active = growth percent below 10; inactive = the rest.

System: NCI-H522 lung
Assay: NCI-60 one-dose screen, 48 h (100 = growth as untreated, 0 = no growth, -100 = all killed)
Details: 10 µM

| SMILES | growth |
| --- | --- |
| O=C(O)c1ccnc(Br)c1 | 105% |
| Cc1ccccc1N=C(c1ccccc1)C1C(=O)c2ccccc2C1=O | 59% |
| O=c1[nH]nc(SC2CCCCC2)c(=O)[nH]1 | 80.5% |
| C=CCc1cc(C(C)=O)cc(OC)c1O | 102% |
| CC(=O)OC(C(=O)O)c1ccccc1 (stereo not given) | 107% |
| Cc1cc(Cc2cc(C)c(N)cc2N)c(N)cc1N | 89.4% |
| Clc1ccc(-c2nnc(-c3cccc4ccccc34)o2)cc1 | 83.5% |
| O=S(=O)(O)c1cc(O)c2c(N=Cc3ccccc3O)c(S(=O)(=O)O)ccc2c1 | 91.4% |
| COC(=O)Nc1cccc(Cl)c1OC | 92.7% |
| Cc1ccc(C(=O)NC2c3ccccc3Oc3ccccc32)cc1 | 41.2% |
| CC(=O)NC(N)=S | 95.6% |

System: A549/ATCC NSCLC
Assay: as above
Details: 10 µM

| SMILES | growth |
| --- | --- |
| CN(C)c1nc2c([nH]1)c(=O)n(C)c(=O)n2C | 92.2% |
| NC(=S)N/N=C/c1ccc(N)cc1 | 76% |
| N#Cc1ccc(OC(=O)Nc2ccc(Cl)c(Cl)c2)cc1 | 47.2% |
| CCOC(=O)CSc1c([N+](=O)[O-])ncn1C | 97.6% |
| Cc1cc(=O)n(-c2ccc(F)cc2)[nH]1 | 102% |
| c1ccc2c(c1)Sc1ccccc1S2 | 94.2% |
| Nc1ncnc2c1nc(N)n2C1OC(CO)C(O)C1O (stereo not given) | -25.8% (active) |
| C=CCOC(=O)C(=O)OCC=C | 109% |
| O=[N+]([O-])c1cccc2nsnc12 | 104% |
| CSC(=N\N=C\c1ccc(N(C)C)cc1)/N=C/N(C)C | 103% |
| O=C(O)CCCc1ccccc1 | 102% |
| COc1cc([C@@H]2c3cc4c(cc3[C@H](O)[C@H]3COC(=O)[C@H]23)OCO4)cc(OC)c1OC | 14.2% |
| CCC(C)(O)c1ccc(C)cc1 (stereo not given) | 111% |
| O=C1C=CC(=O)N1c1ccc(I)cc1Cl | 46% |
| CC12CC3CC1C(C(=O)O2)C3C(=O)O (stereo not given) | 96.3% |
| CCc1nc(N)nc(N)c1-c1ccc(Cl)cc1 | 26.6% |
| Cc1cc(OCCO)cc(C)c1Cl | 104% |
| COc1cccc(/C=N/NC(=S)NC2CC3CCC2C3)c1O (stereo not given) | 43.9% |
| O=C(O)/C=C/c1ccc2c(c1)CCC2 | 106% |
| COC(=O)Nc1nc2ccc(C(=O)c3cccs3)cc2[nH]1 | 19.5% |
| C[N+](C)=c1ccc2nc3c(cc(Nc4ccccc4)c4ccccc43)oc-2c1 | 64.4% |
| O=c1[nH]nc(SC2CCCCC2)c(=O)[nH]1 | 91.4% |
| C=CCc1cc(C(C)=O)cc(OC)c1O | 95.8% |
| Cc1cc(Cc2cc(C)c(N)cc2N)c(N)cc1N | 85.2% |
| O=S(=O)(O)c1cc(O)c2c(N=Cc3ccccc3O)c(S(=O)(=O)O)ccc2c1 | 111% |
| COCCCC/C(=N\OCCN)c1ccc(C(F)(F)F)cc1 | 102% |
| COC(=O)Nc1cccc(Cl)c1OC | 106% |
| CC(=O)NC(N)=S | 96.1% |

System: 786-0 renal
Assay: as above
Details: 10 µM

| SMILES | growth |
| --- | --- |
| CN(C)c1nc2c([nH]1)c(=O)n(C)c(=O)n2C | 105% |
| NC(=S)N/N=C/c1ccc(N)cc1 | 99.9% |
| N#Cc1ccc(OC(=O)Nc2ccc(Cl)c(Cl)c2)cc1 | 89.5% |
| CCOC(=O)CSc1c([N+](=O)[O-])ncn1C | 111% |
| Cc1cc(=O)n(-c2ccc(F)cc2)[nH]1 | 105% |
| c1ccc2c(c1)Sc1ccccc1S2 | 94.9% |
| Nc1ncnc2c1nc(N)n2C1OC(CO)C(O)C1O (stereo not given) | -85.6% (active) |
| C=CCOC(=O)C(=O)OCC=C | 106% |
| O=[N+]([O-])c1cccc2nsnc12 | 114% |
| CCOC(=O)c1cc2cccc(OC)c2oc1=O | 95.5% |
| CSC(=N\N=C\c1ccc(N(C)C)cc1)/N=C/N(C)C | 103% |
| O=C(O)CCCc1ccccc1 | 97.4% |
| COc1cc([C@@H]2c3cc4c(cc3[C@H](O)[C@H]3COC(=O)[C@H]23)OCO4)cc(OC)c1OC | 12.4% |
| CCC(C)(O)c1ccc(C)cc1 (stereo not given) | 109% |
| O=C1C=CC(=O)N1c1ccc(I)cc1Cl | 97% |
| O=C(O)CCC(NC(=O)OCc1ccccc1)C(=O)O (stereo not given) | 104% |
| CC12CC3CC1C(C(=O)O2)C3C(=O)O (stereo not given) | 108% |
| CCc1nc(N)nc(N)c1-c1ccc(Cl)cc1 | 35.9% |

| SMILES | growth |
| --- | --- |
| Cc1cc(OCCO)cc(C)c1Cl | 97.3% |
| Cc1nc2ccccc2c2nnc(SCC(=O)N(Cc3ccccc3)c3ccccc3)n12 | 103% |
| COc1cccc(/C=N/NC(=S)NC2CC3CCC2C3)c1O (stereo not given) | 86.3% |
| CC(C)(O)C#CC#CC(C)(C)O | 106% |
| O=C(O)/C=C/c1ccc2c(c1)CCC2 | 101% |
| COC(=O)Nc1nc2ccc(C(=O)c3cccs3)cc2[nH]1 | 19% |
| C[N+](C)=c1ccc2nc3c(cc(Nc4ccccc4)c4ccccc43)oc-2c1 | 72.8% |
| O=C(O)c1ccnc(Br)c1 | 102% |
| Cc1ccccc1N=C(c1ccccc1)C1C(=O)c2ccccc2C1=O | 88.6% |
| C=CCc1cc(C(C)=O)cc(OC)c1O | 104% |
| CC(=O)OC(C(=O)O)c1ccccc1 (stereo not given) | 109% |
| Cc1cc(Cc2cc(C)c(N)cc2N)c(N)cc1N | 104% |
| Clc1ccc(-c2nnc(-c3cccc4ccccc34)o2)cc1 | 110% |
| O=S(=O)(O)c1cc(O)c2c(N=Cc3ccccc3O)c(S(=O)(=O)O)ccc2c1 | 99.8% |
| COCCCC/C(=N\OCCN)c1ccc(C(F)(F)F)cc1 | 100% |
| COC(=O)Nc1cccc(Cl)c1OC | 104% |
| Cc1ccc(C(=O)NC2c3ccccc3Oc3ccccc32)cc1 | 25.7% |
| CC(=O)NC(N)=S | 105% |
